For orientation: inhibition means the drop in the measured response relative to a control, in per cent. By remaining activity is commonly meant the signal under treatment as a percentage of the control signal. Broadly, the viability is a read-out of living cells in per cent, often relative to untreated cells. A word on the pEC50: it is the EC50 on a negative log10 scale, so that one unit is a factor of ten. A word on the AC50: it is the concentration giving half of the maximal activity seen.

Data on nine compounds can be found in PubChem BioAssay.

pEC50: −log10 of the molar value. Where “and” joins values, the source holds several entries; their conditions need not be identical. Equal values may be shown once. Results filed as inconclusive are left out. For some assays here: Measured potencies and affinities stand elsewhere. Calls of active or inactive are those of the source. Unless noted, how the calls were made is not given here.

Test [1] is described as follows: circadian clock period modulators, cell-based, LOPAC library, luminescence reporter (AID 2774).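 Further: values are relative to mean of DMSO wells on each plate.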 The conditions noted are these: circadian reporter cells, at 7 µM, actives lie on both sides.
Test [2] has as its system Hepatitis C virus NS3 helicase. The experiment in a line: HCV NS3 helicase inhibitors, primary screen, biochemical, fluorescence polarization, LOPAC1280 library (AID 687035; in the data active means inhibition above about 37%). Conditions: Purified HCV NS3 helicase, Cy5-dT15 ssDNA binding fluorescence polarization; stronger effect = higher value; concentration not given here.
The nature of test [3]: Cy5 fluorescence quenching or enhancement artefacts, artefact control for HCV NS3 helicase inhibitor project, biochemical, LOPAC1280 (AID 687037). The conditions noted are these: Cy5-DNA-NS3h complex fluorescence interference counterscreen. For orientation: A counterscreen serves to expose hits that act by an unwanted route or on another target.
Test [4] has as its target 6-phosphogluconate dehydrogenase, decarboxylating (Homo sapiens) (UniProt P52209). As to the kind of experiment: 6PGD enzyme inhibitors, primary screen, biochemical, human, recombinant enzyme, NADPH absorbance (AID 1159550;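 active means at least 20% inhibition of 6-phosphogluconate dehydrogenase activity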). Conditions: recombinant 6PGD, NADPH absorbance 341 nm; at 10 µM; stronger effect = higher value.
Test [5] deals with Aerobactin synthetase IucA (Klebsiella pneumoniae, hypervirulent). The experiment in a line: IucA enzyme inhibition, biochemical, LOPAC library, absorbance readout (AID 1346212).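 Further: 100% = no compound wells and 0% = no enzyme wells.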 Conditions: IucA enzyme assay, absorbance (OD) readout; stronger effect = lower value;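 tested at 8 µM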.
Test [6] can be described thus: growth inhibition of DIPG glioma cells, dose response, cell-based, SU-DIPG-XIII, MIPE4.0, CellTiter-Glo, qHTS (AID 1347061; cut-off not given, nearly all actives have AC50 up to about 37 µM;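 further: cells exposed to compound for 48 hours before readout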). The conditions noted are these: SU-DIPG-XIII viability, CellTiter-Glo ATP luminescence. In general terms: In ATP-based viability assays light output follows the ATP content of the culture.
Test [7] can be described thus: growth inhibition of DIPG glioma cells, dose response, cell-based, JHH-DIPG-1, MIPE4.0, CellTiter-Glo, qHTS (AID 1347062; cut-off not given, nearly all actives have AC50 up to about 27 µM). Conditions: JHH-DIPG-1 viability, CellTiter-Glo ATP luminescence.
Test [8] is described as follows: growth inhibition of DIPG glioma cells, dose response, cell-based, SU-DIPG-IV, MIPE4.0, CellTiter-Glo, qHTS (AID 1347063; cut-off not given, nearly all actives have AC50 up to about 30 µM;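 further: compound exposure lasted 48 hours before the viability readout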). The conditions noted are these: SU-DIPG-IV viability, CellTiter-Glo ATP luminescence.
A short description of test [9]: SU-DIPG-VI glioma cell viability, MIPE4.0 library, CellTiter-Glo luminescence, qHTS (AID 1347066; cut-off not given, nearly all actives have AC50 up to about 30 µM;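 further: cells exposed to compound for 48 hours before readout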). The conditions noted are these: CellTiter-Glo ATP luminescence.
Test [10] in a line: sensitizers of A549 cells to miR-34 induction, primary screen, imaging, A549 dox-inducible miR-34, nuclei and caspase counts (AID 1347080;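 active means compounds whose cell count with miR-34 switched on is under 0.7 times the count with it off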). Conditions: A549 miR-34 inducible, Hoechst nuclei count, 48 h.
Test [11] concerns the target NAD(+) hydrolase SARM1 (Homo sapiens) (UniProt Q6SZW1). The experiment in a line: SARM1 TIR NADase inhibitors, cell lysate, NAD-Glo luminescence (AID 1508614;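 active means compound whose remaining NAD level is above about 45 nM, limit read from the data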). Conditions: SAM-TIR HEK293T lysate NADase, at 1 µM, stronger effect = higher value.
Test [12] concerns the target Mitogen-activated protein kinase 7 (Homo sapiens) (UniProt Q13164). As to the kind of experiment: ERK5 transactivation activators in reporter cells, primary screen, cell-based, HTS (AID 1508626;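 active means luciferase signal above three times the same-plate solvent-only control wells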;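 further: luciferase driven by Gal4-ERK5 fusion binding five Gal4 sites before minimal TATA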). The conditions noted are these: HeLa Gal4-ERK5 transactivation, 18 h, at 5 µM, stronger effect = higher value.
Test [13] can be described thus: viability rescue of complex I mutant cybrids, primary screen, cell-based, galactose medium, ATP luminescence (AID 1645843;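 active means z-score of at least 1.8 in each of two replicates, scored against plate mean and spread of sample wells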;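 further: positive z means more ATP and so rescue of galactose-driven cybrid death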). Conditions: complex I mutant cybrid cells, 72 h, stronger effect = higher value.
Test [14] deals with Aerobactin synthetase IucA (Klebsiella pneumoniae hvKP1). As to the kind of experiment: Biochemical IucA enzyme inhibition primary screen of the Spectrum library (AID 1346200).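 Further: 100% = wells without compound and 0% = wells lacking enzyme.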 The conditions noted are these: malachite green pyrophosphate, A620, at 8 µM, stronger effect = lower value.
The nature of test [15]: liver-stage malaria parasite growth inhibition, primary screen, cell-based, HepG2, luciferase luminescence, HepG2 viability (AID 624349; in the data active means parasite load remaining mostly below about 12%, no sharp cut-off; inactive means mostly above about 10%;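 further: 100% = mean of DMSO negative control wells on the same plate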). The conditions noted are these: P. berghei liver stage in HepG2, luciferase luminescence, concentration not given here; parasite load remaining: stronger effect = lower value; viability: measured here: HepG2 viability without parasites.
Test [16] is described as follows: survival rescue of mitochondrial mutant cells in low glucose, primary screen, MELAS cybrids, Rieske KO mouse fibroblasts, CellTiter-Glo (AID 1508586;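 active means mean z-score across replicates of 1.96 or higher in either the MELAS or the Rieske mutant cell line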;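 further: z relative to plate mean and SD of compound and empty wells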).
The nature of test [17]: polyglutamine-triggered caspase-3 activation inhibitors, cell-based (AID 1583). Conditions: polyglutamine-induced caspase-3 activation, cell assay; stronger effect = higher value;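 tested at 10 µM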.
For test [18], the target named is Huntingtin (Homo sapiens) (UniProt P42858). As to the kind of experiment: inhibitors of mutant Htt aggregation in vitro, dose response, QA1 (AID 1584). Conditions: in vitro mutant huntingtin aggregation assay; confirmation test; at 10 µM; stronger effect = lower value.
The nature of test [19]: inhibitors of polyQ aggregate elongation, biochemical, solid-phase synthetic aggregates, QA3 (AID 1585). The conditions noted are these: biotin-polyQ incorporation; EC50: measured here: elongation inhibition potency; inhibition: at 100 µM, stronger effect = higher value.
Test [20] is described as follows: suppressors of polyQ aggregation in yeast, 75Q-TubU reporter (AID 1593). Conditions: Yeast 75Q polyglutamine aggregation reporter.
A short description of test [21]: rescue of polyQ-huntingtin neuronal dysfunction in worms, whole organism, C. elegans mechanosensory neurons, N-terminal huntingtin (AID 1599). Conditions: touch response, stronger effect = higher value.
A short description of test [22]: inhibitors of mitochondrial cytochrome c release, biochemical, purified mitochondria (AID 1603).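 Further: mouse liver mitochondria challenged with calcium chloride; signal normalized to the plate average as 100%.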 Conditions: stronger effect = lower value.
Test [23] in a line: inhibitors of polyQ protein aggregation (AID 1604). The conditions noted are these: polyglutamine-induced protein aggregation inhibition assay; stronger effect = higher value; tested at 2.5 µM.
The nature of test [24]: enhancers of glutamate uptake in motor neurons, MN-1 cell line (AID 1612).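 Further: tested at 1 µM final; 0% = mean of DMSO vehicle wells on each plate; positive means more glutamate uptake than control and negative means less.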 The conditions noted are these: MN-1 motor neuron cells, stronger effect = higher value.
Test [25] can be described thus: reducers of polyQ inclusions in PC12 cells, cell-based, NGF-treated PC12, GFPQ80 (AID 1614).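 Further: lower means fewer inclusions and 0 means no inclusions at all.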 The conditions noted are these: PC12 NGF-treated GFP-polyQ80 inclusion reduction.
Test [26] in a line: suppressors of polyglutamine aggregation in yeast, 75Q-TubH (AID 1616). The conditions noted are these: S. cerevisiae 75Q-TubH polyglutamine aggregation suppression; stronger effect = higher value.
A short description of test [27]: protection against mutant huntingtin cytotoxicity, PC12 cells, LDH release (AID 1610). Conditions: PC12 mutant huntingtin toxicity, final LDH at 4 uM, stronger effect = lower value. In general terms: LDH leaks from cells whose membrane has failed.
Where [28] appears, read: measured here: relative caspase fold change +Dox/-Dox.
[29] abbreviates: measured here: total cells with miR-34 induction, stronger effect = lower value.
The mark [30] stands for this setting: measured here: total cells without miR-34 induction.
Setting [31] is: MELAS cybrid survival, CellTiter-Glo 48 h, stronger effect = higher value.
Setting [32] is: Rieske KO mouse fibroblast survival, CellTiter-Glo 72 h.

Chain of 6-phosphogluconate dehydrogenase, decarboxylating (Homo sapiens) (P52209 whole entry, looked up): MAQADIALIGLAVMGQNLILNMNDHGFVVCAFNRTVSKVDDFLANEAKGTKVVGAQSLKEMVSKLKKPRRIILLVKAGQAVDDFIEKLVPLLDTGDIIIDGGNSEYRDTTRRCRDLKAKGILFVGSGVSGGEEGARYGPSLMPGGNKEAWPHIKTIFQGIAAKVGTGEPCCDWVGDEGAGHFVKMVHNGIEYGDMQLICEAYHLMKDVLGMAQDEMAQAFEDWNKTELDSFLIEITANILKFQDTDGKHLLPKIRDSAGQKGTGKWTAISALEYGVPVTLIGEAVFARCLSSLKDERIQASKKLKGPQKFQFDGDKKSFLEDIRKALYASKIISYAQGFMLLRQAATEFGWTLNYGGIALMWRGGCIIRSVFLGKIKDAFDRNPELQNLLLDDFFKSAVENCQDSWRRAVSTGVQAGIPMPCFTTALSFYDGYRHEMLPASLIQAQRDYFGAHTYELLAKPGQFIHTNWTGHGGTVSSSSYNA
Chain of Mitogen-activated protein kinase 7 (Homo sapiens) (Q13164 whole entry, looked up, the tested form may be a part): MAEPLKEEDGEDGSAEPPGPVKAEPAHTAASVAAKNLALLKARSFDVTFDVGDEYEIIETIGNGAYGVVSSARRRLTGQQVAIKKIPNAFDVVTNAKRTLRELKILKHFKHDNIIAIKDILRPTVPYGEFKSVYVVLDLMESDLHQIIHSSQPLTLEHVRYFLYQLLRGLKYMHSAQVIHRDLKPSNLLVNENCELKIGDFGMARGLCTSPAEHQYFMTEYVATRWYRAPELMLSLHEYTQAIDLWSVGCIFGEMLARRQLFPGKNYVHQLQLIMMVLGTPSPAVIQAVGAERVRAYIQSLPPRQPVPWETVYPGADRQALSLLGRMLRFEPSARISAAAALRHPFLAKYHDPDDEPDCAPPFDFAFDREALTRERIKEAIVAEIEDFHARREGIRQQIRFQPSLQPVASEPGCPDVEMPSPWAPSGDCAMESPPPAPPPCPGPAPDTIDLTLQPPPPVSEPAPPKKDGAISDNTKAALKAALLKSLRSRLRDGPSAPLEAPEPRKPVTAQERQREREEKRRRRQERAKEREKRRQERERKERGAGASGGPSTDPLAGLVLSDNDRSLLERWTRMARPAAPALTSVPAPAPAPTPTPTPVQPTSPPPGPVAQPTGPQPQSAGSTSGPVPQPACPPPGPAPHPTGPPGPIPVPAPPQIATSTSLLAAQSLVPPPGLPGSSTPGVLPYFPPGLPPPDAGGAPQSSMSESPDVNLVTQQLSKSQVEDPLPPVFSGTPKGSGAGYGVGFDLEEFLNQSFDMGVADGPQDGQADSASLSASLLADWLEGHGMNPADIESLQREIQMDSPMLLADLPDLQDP
Chain of NAD(+) hydrolase SARM1 (Homo sapiens) (Q6SZW1 whole entry, looked up, the tested form may be a part): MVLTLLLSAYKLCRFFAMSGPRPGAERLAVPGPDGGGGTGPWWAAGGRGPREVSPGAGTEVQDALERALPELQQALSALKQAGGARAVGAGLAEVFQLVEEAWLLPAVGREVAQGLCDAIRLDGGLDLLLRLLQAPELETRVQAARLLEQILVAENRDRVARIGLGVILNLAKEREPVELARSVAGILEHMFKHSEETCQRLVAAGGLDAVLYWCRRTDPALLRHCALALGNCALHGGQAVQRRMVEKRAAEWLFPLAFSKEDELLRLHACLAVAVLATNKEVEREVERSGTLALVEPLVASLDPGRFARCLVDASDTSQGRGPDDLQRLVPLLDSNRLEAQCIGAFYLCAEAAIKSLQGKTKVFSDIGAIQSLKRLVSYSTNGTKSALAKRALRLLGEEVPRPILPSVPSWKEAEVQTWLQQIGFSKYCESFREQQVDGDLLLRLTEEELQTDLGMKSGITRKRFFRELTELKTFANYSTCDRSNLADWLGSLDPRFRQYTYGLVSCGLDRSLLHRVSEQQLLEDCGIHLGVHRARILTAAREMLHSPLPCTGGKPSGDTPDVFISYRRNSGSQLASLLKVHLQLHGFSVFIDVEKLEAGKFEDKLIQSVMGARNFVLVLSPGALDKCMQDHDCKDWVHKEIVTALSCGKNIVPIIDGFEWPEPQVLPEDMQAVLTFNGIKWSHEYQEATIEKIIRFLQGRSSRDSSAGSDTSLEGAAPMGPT

Turning to `C[N+](C)(C)CC(=O)O`, the period change in test [1] is -0.005 h (inactive). Also, the inhibition in test [2] was -5% (inactive); in test [4], 5.32% (inactive). Further, the fluorescence ratio (interference) in test [3] is 0.9 (inactive). Moreover, the remaining activity in test [5] was 106% (inactive). For the same compound, the result in test [6], in [7], in test [8] and in test [9] was inactive. The fold change in test [10] (stronger effect = lower value) is 1.03 (inactive); in test [10] (setting [28]), 1.89. In addition, the cell count was determined as 9950 in [10] (setting [29]) and 9700 in test [10] (setting [30]). Moreover, the remaining NAD in [11] was 10 nM (inactive). Further, the luciferase signal in [12] was 268 AU (inactive). Moreover, the z-score in test [13] was 0.805 (inactive).
On to `OCC(O)Cc1ccc2c(c1)OCO2` (stereo unspecified), for which, in [4], the inhibition was 11.1% (inactive). In test [14], the activity remaining was 123% (inactive). Also, the luciferase signal in test [12] is 16 AU (inactive).
Turning to `C#C[C@]1(O)CC[C@H]2[C@@H]3CCC4=CC(=O)CC[C@]4(C)[C@H]3CC[C@@]21C`, in test [15], the parasite load remaining was 27.4% (inactive) and 14.2% (inactive). Moreover, the viability in test [15] was 48.6% and 66.5%. Besides, the inhibition in test [4] was 7.17% (inactive). For the same compound, the fold change in test [10] (stronger effect = lower value) is 0.927 (inactive) and 0.887 (inactive); in test [10] (setting [28]), 1.32 and 1.63. Besides, the cell count was 8580 and 9180 in test [10] (setting [29]); 9250 and 10300 in test [10] (setting [30]). For the same compound, the z-score in [16] (setting [31]) is -0.171 (inactive) and 0.217 (inactive); in test [16] (setting [32]), -0.0237 and 0.861; in [13], 0.355 (inactive). Besides, the remaining NAD in [11] is 10 nM (inactive). Further, in test [12], the luciferase signal is 68 AU (inactive).
Regarding `COc1cc([C@@H]2c3cc4c(cc3[C@H](OC(C)=O)[C@H]3COC(=O)[C@@H]23)OCO4)cc(OC)c1OC`, in test [4], the inhibition was -3.31% (inactive). Also, the activity remaining in test [14] is 96.2% (inactive). Further, the luciferase signal in [12] was 64 AU (inactive).
Take `Cc1cc2c(C(C)C)c(O)c(O)c(C=O)c2c(O)c1-c1c(C)cc2c(C(C)C)c(O)c(O)c(C=O)c2c1O`: the inhibition in [17] was 60.9%; in test [19], 68% (active); in test [4], 14.1% (inactive) and -10.8% (inactive). Besides, the aggregation ratio in test [18] is 0.119. The compound also had a pEC50 in [19] of 4.24. Moreover, the score in test [20] turned out to be 1.78. Further, the rescue above control in test [21] was found to be 0. For the same compound, the cytochrome c release ratio in [22] came out at 0.19. Also, the inhibition of aggregation in test [23] is 19.1%. Besides, the glutamate uptake change in test [24] is -53.4%. In test [25], this compound came in with an inclusion score of 0. Besides, in test [26], the aggregation suppression score worked out at 0.368. In test [14], the activity remaining was 96.1% (inactive) and 125% (inactive). For the same compound, the z-score in [16] (setting [31]) is -0.449 (inactive) and -0.0386 (inactive); in test [16] (setting [32]), -0.0272 and 0.0258.
Take `COc1ccc([C@H]2Oc3c(I)c(OC)cc(OC)c3C[C@@H]2O)cc1OC`: the inhibition in test [4] was 14.5% (inactive). Also, in test [14], the activity remaining is 103% (inactive). For the same compound, the luciferase signal in test [12] was 44 AU (inactive).
On to `CCCCCC[C@H]1C(=O)O[C@H](C)[C@H](NC(=O)c2cccc(NC=O)c2O)C(=O)O[C@@H](C)[C@@H]1OC(=O)CC(C)C`, for which, in test [4], the inhibition is 3.85% (inactive). The AC50 in test [9] is 1.32 µM (active).
As to `N#C[C@H](O[C@@H]1O[C@H](CO[C@@H]2O[C@H](CO)[C@@H](O)[C@H](O)[C@H]2O)[C@@H](O)[C@H](O)[C@H]1O)c1ccccc1`, the inhibition in test [4] was -14.3% (inactive). For the same compound, the concentration at half-maximal activity (AC50) in [6] is 23.5 µM (active); in [8] it was 8.33 µM (active); in test [9] it was 20.9 µM (active). Further, in [12], the luciferase signal is 56 AU (inactive).
Consider `CC(=O)Oc1ccc(Cl)c2cccnc12`, for which the inhibition in test [17] is 11.4%; in test [4], -4.5% (inactive). In addition, the score in test [20] is 0.08. For the same compound, the rescue above control in [21] worked out at 7.46. In addition, the cytochrome c release ratio in test [22] is 1.44. This compound displayed an inhibition of aggregation in test [23] of 87.2%. In [27], the normalised LDH release was 1.08. Also, in test [24], the glutamate uptake change was determined as 14.2%. Also, the aggregation suppression score in test [26] was found to be 0.0401. Also, the parasite load remaining in test [15] was -5% (inactive). In addition, in [15], the viability stood at 65.2%. Further, the activity remaining in test [14] was 124% (inactive).
